Eleven compounds from PubChem BioAssay (Tox21) can be followed below.

Test [1] can be described thus: Nuclear factor erythroid 2-related factor 2/antioxidant responsive element (Nrf2/ARE) small molecule agonists: qHTS cell viability counter screen in human keratinocytes (AID 1919968; active = well fitted curve in the direction sought with a large enough effect in the repeat runs; an effect the other way counts as inactive or inconclusive; note: nearly all actives have a fitted effect of over 55% in size; note: potency is the fitted concentration of half-maximal effect). The method, boiled down:
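Cells of the KeratinoSens line were plated at 1,500 per well and left for 5 h before compound transfer from DMSO stocks. After a 23 h incubation (37 C, 5% CO2), CellTiter-Fluor was added. Signal was taken as fluorescence intensity 1 h later.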

Test [2] is described as follows: Nuclear factor erythroid 2-related factor 2/antioxidant responsive element (Nrf2/ARE) small molecule agonists: luciferase reporter gene qHTS assay in human keratinocytes (AID 1919969). Note: nearly all actives have a fitted effect of over 35% in size. Note: potency is the fitted concentration of half-maximal effect. Background: In a reporter assay the amount or activity of a reporter protein is the signal.
In test [3] the target is Gonadotropin-releasing hormone receptor (Homo sapiens) (UniProt P30968). As to the kind of experiment: Human gonadotropin-releasing hormone receptor (GnRHR) small molecule agonists, calcium flux assay in GnRHR-HEK293 cells (AID 1920063). Note: % is set by controls: 0 for no effect and ±100 for the full control effect; nearly all actives have a fitted effect of over 35% in size. Put shortly:
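Compounds dissolved in DMSO are pin-transferred onto dye-loaded GnRHR-HEK293 cells, which were seeded 18 h before at 37 C/5% CO2. Calcium signal is read as fluorescence intensity at 1 s intervals for 3 min.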

Test [4] has as its target KiSS-1 receptor (Homo sapiens) (UniProt Q969F8). Put plainly: Human kisspeptin (KISS1R) small molecule agonists, calcium flux assay in KISS1R-HEK293 cells (AID 1920064; active = well fitted curve in the direction sought with a large enough effect in the repeat runs; an effect the other way counts as inactive or inconclusive; note: % is set by controls: 0 for no effect and ±100 for the full control effect). The method, boiled down: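 Cell line: HEK293, stable human KISS1R. Dye loading 1 h at 37 C after 18 h culture. Read: kinetic fluorescence, 480/540 nm, 3 min at 1 s intervals.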
Test [5] can be described thus: G protein-coupled receptor (GPCR) small molecule agonists, calcium flux assay: HEK293 wild type cell line counter screen (AID 1920065). Note: % is set by controls: 0 for no effect and ±100 for the full control effect. The method, boiled down: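 Tox21 10K compounds, 15 concentrations each in triplicate, pin-transferred in DMSO onto dye-loaded cells; kinetic read at 480/540 nm for 3 min, 1 s intervals.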
(Calcium assays in cells follow changes in intracellular calcium, usually with a dye or a luminescent sensor.)

Test [6] can be described thus: p53 small molecule agonists, cell-based qHTS assay: qHTS cell viability counter screen (AID 1963581). Note: nearly all actives have a fitted effect of over 45% in size. Note: potency is the fitted concentration of half-maximal effect. The method, boiled down: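 ATP content measured by luminescence in HCT-116 p53RE-bla cells treated 16 h at 37 C, same wells as the reporter screen.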
Test [7] has as its target 5-hydroxytryptamine receptor 2A (Homo sapiens) (UniProt P28223). As to the kind of experiment: 5-hydroxytryptamine receptor 2A (HTR2A) small molecule agonists, cell-based qHTS assay (AID 1963587). Note: % is set by controls: 0 for no effect and ±100 for the full control effect; nearly all actives have a fitted effect of over 30% in size. Put shortly: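 Kinetic calcium-flux fluorescence (2 min, 1 sec intervals) after compound addition in agonist mode. HTR2A-CHO cells were cultured 18 h, then dye-loaded 1 h at 37 C.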

Test [8] concerns the target Muscarinic acetylcholine receptor M1 (Homo sapiens) (UniProt P11229). As to the kind of experiment: Cholinergic receptor muscarinic 1 (CHRM1) small molecule antagonists, cell-based qHTS assay (AID 1963588). Note: % is set by controls: 0 for no effect and ±100 for the full control effect; nearly all actives have a fitted effect of over 40% in size. Put shortly: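 Compounds were tested at 15 concentrations in three independent runs. Dye-loaded CHRM1-CHO cells were exposed 5 min at room temperature before stimulation by acetylcholine added at 50nM. Intracellular calcium was read kinetically on FDSS for 3 min.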
(qHTS replaces the single test concentration by a dilution series.)

Test [9] has the same target. Put plainly: Cholinergic receptor muscarinic 1 (CHRM1) small molecule agonists, cell-based qHTS assay (AID 1963589). Note: % is set by controls: 0 for no effect and ±100 for the full control effect; nearly all actives have a fitted effect of over 35% in size. The method, boiled down:
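Homogeneous fluorescence calcium flux, agonist mode. Human M1-expressing CHO cells; compound dosed at 15 concentrations, three independent runs; signal sampled every 1 sec.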

Test [10] is described as follows: cAMP Responsive Elements (CRE) small molecule agonists, cell-based qHTS assay (AID 1963590). Note: % is set by controls: 0 for no effect and ±100 for the full control effect. Put shortly: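 HEK 293T cells stably bearing CRE-bla were plated at 2,000 cells per well and rested 18 h. Compounds, positive controls or DMSO were added for 3 h at 37 C. LiveBLAzer B/G substrate was then loaded for 2 h at room temperature.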
Test [11] can be described thus: cAMP Responsive Elements (CRE) small molecule antagonists, cell-based qHTS assay (AID 1963591; active = well fitted inhibition curve with a large enough effect in the signal ratio in the repeat runs, not every such curve was filed as active; the % refers to the signal ratio; note: % is set by controls: 0 for no effect and ±100 for the full control effect). The method, boiled down: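 First, CRE-bla HEK293T cells settled 18 h at 37 C. Next, compound and 0.25 uM final NKH477 were applied for 3 h. Last, LiveBLAzer B/G substrate was loaded for 2 h at room temperature.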
In test [12] the target is Beta-2 adrenergic receptor (Homo sapiens) (UniProt P07550). As to the kind of experiment: Adrenergic beta2 receptor (ADRB2) small molecule agonists, cell-based qHTS assay (AID 1963593). Put shortly:
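CHO cells stably over-expressing ADRB2 were plated overnight at 37C, then dosed with compounds plus a stimulation mix containing 100uM IBMX and 25uM Ro-20-1724 for 0.5hr at room temperature. cAMP was measured by HTRF competition, 1hr.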

Test [13] addresses D(2) dopamine receptor (Homo sapiens) (UniProt P14416). Put plainly: Dopamine D2 receptor (DRD2) small molecule agonists, cell-based qHTS assay (AID 1963594). Note: % is set by controls: 0 for no effect and ±100 for the full control effect; nearly all actives have a fitted effect of over 35% in size. Put shortly:
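cAMP accumulation in DRD2-HEK293 cells measured by HTRF after 1 h detection; compounds added 10 min before NKH477 (200nM […]) forskolin-analogue stimulation, 30 min at room temperature, with Ro20-1724 present at 0.1 mM final.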

Test [14] is described as follows: p53 small molecule agonists, cell-based qHTS assay (AID 1963582; active = well fitted activation curve with a large enough effect in the signal ratio in the repeat runs, not every such curve was filed as active; the % refers to the signal ratio; note: % is set by controls: 0 for no effect and ±100 for the full control effect). The method, boiled down: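 16 h compound exposure (37 C) of p53 response element–bla cells, preceded by 5 h recovery at 37 C/5% CO2; read-out via LiveBLAzer B/G FRET substrate, 2 h RT, fluorescence intensity.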
The target in test [15] is Beta-2 adrenergic receptor (Homo sapiens) (UniProt P07550). Put plainly: Adrenergic beta2 receptor (ADRB2) small molecule antagonists, cell-based qHTS assay (AID 1963592). Note: nearly all actives have a fitted effect of over 50% in size. Note: potency is the fitted concentration of half-maximal effect. Put shortly: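 Assay format: CHO-ADRB2 cells, 18-20hr seeding at 37C/5% CO2, then compound plus 1nM isoproterenol agonist mix for 0.5hr RT. Homogeneous time-resolved fluorescence cAMP detection after 1hr, expressed as 665/615 nm ratio.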

The target of test [16] is D(2) dopamine receptor (Homo sapiens) (UniProt P14416). Put plainly: Dopamine D2 receptor (DRD2) small molecule antagonists, cell-based qHTS assay (AID 1963595; active = well fitted inhibition curve with a large enough effect in the signal ratio in the repeat runs, with a control signal flat; the % refers to the signal ratio; note: potency is the fitted concentration of half-maximal effect). Put shortly: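 Readout: HTRF cAMP, cAMP-d2 competing with cellular cAMP for anti-cAMP cryptate, read after 1 h. Cells: DRD2-HEK293. Conditions: 0.1 mM Ro20-1724, 12 nM quinpirole, 200 nM NKH477, 30 min RT.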
Test [17] deals with 5-hydroxytryptamine receptor 2A (Homo sapiens) (UniProt P28223). As to the kind of experiment: 5-hydroxytryptamine receptor 2A (HTR2A) small molecule antagonists, cell-based qHTS assay (AID 1963586). Note: % is set by controls: 0 for no effect and ±100 for the full control effect; nearly all actives have a fitted effect of over 45% in size. Put shortly: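 CHO cells stably expressing human HTR2A were plated for 18 h at 37 C, then loaded with calcium dye for 1 h. Compounds were preincubated 5 min at room temperature before DOI (4 nM solution) was added. Kinetic fluorescence was read for 3 min.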

The nature of test [18]: p53 small molecule agonists, cell-based qHTS assay with human liver microsomes: qHTS cell viability counter screen (AID 1963579). Note: potency is the fitted concentration of half-maximal effect; nearly all actives have a fitted effect of over 45% in size. Put shortly:
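p53RE-bla cells (4,000/well) were pre-incubated 5 h at 37 C, then given compounds in DMSO plus human liver microsomes (0.5 mg/mL final) and NADPH (0.5 mg/mL final) for 16 h at 37 C. Viability was read by CellTiter-Glo luminescence.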

Test [19] in a line: p53 small molecule agonists, cell-based qHTS assay with rat liver microsomes: qHTS cell viability counter screen (AID 1963580). Note: % is set by controls: 0 for no effect and ±100 for the full control effect; nearly all actives have a fitted effect of over 45% in size. The method, boiled down: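 Cytotoxicity counter screen: intracellular ATP read by CellTiter-Glo luminescence in the p53 reporter wells. HCT-116 p53RE-bla cells were treated for 16 h at 37 C alongside rat liver microsomes and NADPH, each 0.5 mg/mL final.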

Molecules are shown by their SMILES. Values without a mark were called inactive. Inconclusive results are not listed. Active and inactive are the calls of the source. Unless noted, calls come from the whole dose curve.

Sequence of KiSS-1 receptor (Homo sapiens) (Q969F8 whole entry, looked up): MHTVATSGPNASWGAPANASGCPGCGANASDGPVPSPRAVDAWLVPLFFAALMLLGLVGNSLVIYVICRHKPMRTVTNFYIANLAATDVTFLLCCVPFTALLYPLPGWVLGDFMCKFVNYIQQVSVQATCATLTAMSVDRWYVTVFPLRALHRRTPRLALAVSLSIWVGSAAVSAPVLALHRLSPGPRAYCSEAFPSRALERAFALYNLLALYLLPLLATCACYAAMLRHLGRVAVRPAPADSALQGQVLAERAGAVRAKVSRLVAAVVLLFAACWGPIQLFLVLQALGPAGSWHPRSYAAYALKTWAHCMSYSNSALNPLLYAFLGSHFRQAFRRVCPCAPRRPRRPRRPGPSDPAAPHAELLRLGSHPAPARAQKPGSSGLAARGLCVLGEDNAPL
Sequence of Gonadotropin-releasing hormone receptor (Homo sapiens) (P30968 whole entry, looked up): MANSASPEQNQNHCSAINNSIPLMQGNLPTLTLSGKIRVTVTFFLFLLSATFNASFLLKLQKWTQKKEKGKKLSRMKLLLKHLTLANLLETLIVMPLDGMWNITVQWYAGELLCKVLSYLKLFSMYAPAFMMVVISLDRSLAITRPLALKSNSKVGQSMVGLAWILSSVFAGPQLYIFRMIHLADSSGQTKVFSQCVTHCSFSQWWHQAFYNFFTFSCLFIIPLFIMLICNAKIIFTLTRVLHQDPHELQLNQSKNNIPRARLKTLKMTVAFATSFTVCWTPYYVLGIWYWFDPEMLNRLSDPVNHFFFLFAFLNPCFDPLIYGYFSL
Sequence of D(2) dopamine receptor (Homo sapiens) (P14416 whole entry, looked up): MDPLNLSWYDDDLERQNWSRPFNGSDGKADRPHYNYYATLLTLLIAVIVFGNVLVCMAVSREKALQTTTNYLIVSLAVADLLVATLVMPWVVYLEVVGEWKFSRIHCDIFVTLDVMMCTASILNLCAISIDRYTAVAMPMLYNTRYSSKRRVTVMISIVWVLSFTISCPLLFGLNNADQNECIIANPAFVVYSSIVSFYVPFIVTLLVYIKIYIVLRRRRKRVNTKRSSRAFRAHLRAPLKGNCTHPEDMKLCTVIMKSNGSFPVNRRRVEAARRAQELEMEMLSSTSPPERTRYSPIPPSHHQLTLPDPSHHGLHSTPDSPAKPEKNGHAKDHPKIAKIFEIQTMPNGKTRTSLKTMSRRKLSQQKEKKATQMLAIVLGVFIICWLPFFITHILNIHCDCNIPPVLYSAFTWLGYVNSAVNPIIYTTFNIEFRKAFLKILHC
Sequence of 5-hydroxytryptamine receptor 2A (Homo sapiens) (P28223 whole entry, looked up): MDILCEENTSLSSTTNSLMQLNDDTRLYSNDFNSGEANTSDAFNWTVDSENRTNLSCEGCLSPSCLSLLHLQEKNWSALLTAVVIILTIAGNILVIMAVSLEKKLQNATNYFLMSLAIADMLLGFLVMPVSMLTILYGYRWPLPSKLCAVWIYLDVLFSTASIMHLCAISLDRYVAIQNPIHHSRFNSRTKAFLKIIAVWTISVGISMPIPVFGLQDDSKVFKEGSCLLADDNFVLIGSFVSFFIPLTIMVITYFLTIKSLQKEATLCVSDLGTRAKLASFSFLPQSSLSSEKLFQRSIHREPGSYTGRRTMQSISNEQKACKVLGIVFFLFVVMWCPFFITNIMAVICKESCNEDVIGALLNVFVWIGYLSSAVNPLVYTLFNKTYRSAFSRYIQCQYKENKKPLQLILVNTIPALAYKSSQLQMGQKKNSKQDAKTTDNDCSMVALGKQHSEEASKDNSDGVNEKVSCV
Sequence of Beta-2 adrenergic receptor (Homo sapiens) (P07550 whole entry, looked up): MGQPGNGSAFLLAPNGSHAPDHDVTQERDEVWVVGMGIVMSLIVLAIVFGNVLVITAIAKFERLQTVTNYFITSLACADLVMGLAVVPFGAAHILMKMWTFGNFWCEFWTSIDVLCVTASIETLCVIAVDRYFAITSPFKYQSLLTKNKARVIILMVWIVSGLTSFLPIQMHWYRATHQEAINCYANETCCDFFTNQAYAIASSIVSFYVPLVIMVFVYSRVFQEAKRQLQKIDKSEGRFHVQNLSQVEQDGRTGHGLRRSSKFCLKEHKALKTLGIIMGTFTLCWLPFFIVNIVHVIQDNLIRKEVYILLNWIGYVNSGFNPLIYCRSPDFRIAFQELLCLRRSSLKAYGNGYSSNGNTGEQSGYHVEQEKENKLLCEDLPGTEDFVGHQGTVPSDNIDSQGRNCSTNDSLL
Sequence of Muscarinic acetylcholine receptor M1 (Homo sapiens) (P11229 whole entry, looked up): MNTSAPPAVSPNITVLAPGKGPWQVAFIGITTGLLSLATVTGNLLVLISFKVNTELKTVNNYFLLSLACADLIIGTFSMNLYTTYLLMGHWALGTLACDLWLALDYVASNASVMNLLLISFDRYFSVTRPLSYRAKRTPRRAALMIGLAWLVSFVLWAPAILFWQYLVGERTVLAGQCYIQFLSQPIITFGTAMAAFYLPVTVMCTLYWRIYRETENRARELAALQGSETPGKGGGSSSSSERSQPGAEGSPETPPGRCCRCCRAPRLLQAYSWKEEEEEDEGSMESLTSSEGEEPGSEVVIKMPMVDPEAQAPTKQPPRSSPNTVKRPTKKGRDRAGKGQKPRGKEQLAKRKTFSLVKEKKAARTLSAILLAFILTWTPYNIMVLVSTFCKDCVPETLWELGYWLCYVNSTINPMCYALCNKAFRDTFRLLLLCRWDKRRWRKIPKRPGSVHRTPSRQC

As to `CCCCC(CC)CNCC(CC)CCCC` (configuration not stated), the Potency entry in test [1], in test [2], in test [3], in test [4], in test [5] and in test [6] was “inactive” throughout. For the same compound, the Potency result in test [7], in test [8], in test [9], in test [10], in test [11] and in test [12] was “inactive” throughout. The Potency result in test [13] was “inactive”.
With `CC1=C(C(=O)O)N2C(=O)[C@@H](NC(=O)[C@H](N)c3ccccc3)[C@H]2SC1`, the Potency entry in test [1], in test [2], in test [3], in [4], in [5] and in test [6] was “inactive” throughout. The Potency entry in [14], in test [10], in [15], in test [12], in test [13] and in test [16] was “inactive” each time.
Take `Cc1[nH]nc2c1N=C(c1ccccc1Cl)c1cc([N+](=O)[O-])ccc1N2`: the Potency is 24.3 µM (active) in [1], 54.5 µM (active) in test [2] and 21.7 µM (active) in test [15]. Moreover, the Potency result in test [3], in test [4], in test [5], in [17], in test [7] and in test [9] was “inactive” throughout. The Potency entry in test [11] and in [13] was “inactive” throughout.
As for `O=C(CCCN1CC=C(n2c(=O)[nH]c3ccccc32)CC1)c1ccc(F)cc1`, the Potency entry in test [1], in [2], in [3], in [4], in test [5] and in [13] was “inactive” throughout. For the same compound, in test [16], the Potency was 0.0211 µM (active).
Consider `O=C(O)CCc1nc(-c2ccccc2)c(-c2ccccc2)o1`, for which the Potency result in test [1], in [2], in test [3], in test [4], in [5] and in [15] was “inactive” in each case. Further, the Potency result in test [12], in test [13] and in [16] was “inactive” each time.
`COc1cc(C(C)C)c2c(c1)S(=O)(=O)N(COc1cc(=O)n3cccc(OCCN4CCCCC4)c3n1)C2=O`: the figures for the activity change, negative = cytotoxicity in [1] and in test [6] were -10.3% [at 19 µM] and -1.9% [at 13.5 µM], respectively. The Potency in test [2] is 2.91 µM (active). The activity change in [3] was -0.424% [at 11.8 µM, hits give high values]. The activation in test [4] was -3.13% [at 15.8 µM]; in [5] it was 1.49% [at 11.8 µM]; in [7] it was -1.78% [at 15.9 µM]; in test [13], -15.5% [at 19 µM]. The activity, negative = inhibition in test [8] was -3.39% [at 12.6 µM].
On to `CC(=O)Oc1ccc(C2(c3ccc(OC(C)=O)cc3)Oc3ccccc3NC2=O)cc1`, for which the Potency result in test [1], in test [2], in test [3], in test [4], in [5] and in [17] was “inactive” throughout. Further, the Potency result in [7], in [9], in [10], in test [15] and in test [13] was “inactive” each time.
Consider `O=c1cc(O)c(Cl)c[nH]1`, for which the Potency entry in test [1], in test [2], in test [3], in test [4], in test [5] and in test [6] was “inactive” in each case. Moreover, the Potency entry in test [7], in test [8], in test [9], in test [10], in test [11] and in [15] was “inactive” each time. The Potency result in test [13] and in [16] was “inactive” in each case.
For `CC/C=C\CC/C=C/CO`, the Potency result in [1], in test [2], in test [3], in test [4], in test [5] and in test [6] was “inactive” in each case. The Potency entry in test [17], in test [8], in test [11], in test [15], in test [13] and in test [16] was “inactive” in each case.
With `O=S(=O)(O)c1ccc(Nc2nc(Nc3ccc(/C=C/c4ccc(Nc5nc(Nc6ccc(S(=O)(=O)O)cc6)nc(N(CCO)CCO)n5)cc4S(=O)(=O)O)c(S(=O)(=O)O)c3)nc(N(CCO)CCO)n2)cc1`, the Potency result in [1], in test [2], in test [3], in [4], in [5] and in test [6] was “inactive” each time. The Potency entry in [14], in test [17], in test [8], in [9], in test [10] and in [15] was “inactive” throughout. Besides, the Potency result in test [13] was “inactive”.
`O=C(O)Cc1cc(I)c(Oc2cc(I)c(O)c(I)c2)c(I)c1`: the Potency entry in test [1], in test [3], in test [4], in test [19], in [8] and in [9] was “inactive” each time. For the same compound, the Potency entry in [15] and in [13] was “inactive” each time. Further, the Potency in [2] is 30 µM (active); in test [18], 17.9 µM (active); in [6] it was 22.5 µM (active).
